# Reference: PubChem BioAssay (EPA / NIEHS)
# Results filed as inconclusive are left out. Activity calls are given as the source filed them. How the source made its calls, unless noted: active means hit-call score of the fitted dose curve at least 0.9, where 1 is the maximum; inactive means score below 0.9.
# How the values were obtained:
# [1] = CCTE_Harrill_HTTr_Viability_MCF7: CCTE's 6-hour Cell Viability Assessment for the High-Throughput Transcriptomics (HTTr) Platform, in MCF-7 cells cultured in DMEM + 10% fetal bovine serum, Harrill Lab (AID 2284010)
# Method in brief: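 Viability measured through PI dye exclusion by high-content imaging at 6 h post-dosing.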
# [2] = CCTE_Harrill_HTTr_Apoptosis_MCF7: CCTE's 6-hour Apoptosis Assessment for the High-Throughput Transcriptomics (HTTr) Platform, in MCF-7 cells cultured in DMEM + 10% fetal bovine serum, Harrill Lab (AID 2284011)
# Method in brief: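 Read-out: CellEvent Caspase 3/7 Green signal by high content imaging, gain-of-signal indicating apoptosis. MCF-7 cells, DMEM + 10% FBS, eight-point dilution series, 6 h exposure. Curves fitted bidirectionally relative to DMSO negative control.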
# [3] = CCTE_Shafer_MEA_acute_burst_number: CCTE's Neural Acute Assay for Single-Electrode Bursts, Shafer Lab (AID 2284013)
# Method in brief: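 Primary rat cortical neurons on 16-electrode MEA wells, treated on DIV 13 or 15 with compound at 0.03-40 uM. Single-electrode burst count from 40-min recordings at 37 C before and after exposure; percent change from baseline per well, DMSO negative control.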
# [4] = CCTE_Shafer_MEA_acute_burst_duration_mean: CCTE's Neural Acute Assay for Mean Burst Duration, Shafer Lab (AID 2284014);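 further: hits are decreases in mean burst duration relative to DMSO controls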
# Method in brief: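 Rat primary cortical neurons on 48-well MEA, treated at DIV 13 or 15 with 0.03-40 uM in at least 3 wells. Value is percent change in mean burst duration, comparing 40 min recordings at 37 C before and during exposure.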
# [5] = CCTE_Shafer_MEA_acute_per_burst_spike_number_mean: CCTE's Neural Acute Assay for Average Number of Spikes Per Burst, Shafer Lab (AID 2284015);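 further: hits are decreases in mean spikes per burst versus baseline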
# Method in brief: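 Rat primary cortical neurons on 48-well MEAs (DIV 13 or 15) were treated with 0.03-40 uM compound at 37 C. Mean spikes per burst over 40 min were recorded before and after exposure and expressed as percent change from baseline, relative to DMSO.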
# [6] = CCTE_Shafer_MEA_acute_interburst_interval_mean: CCTE's Neural Acute Assay for Mean Interburst Interval, Shafer Lab (AID 2284016);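 further: percent change of mean interburst interval versus each well's own pre-dose baseline; curves fitted for decrease in interburst interval relative to DMSO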
# Method in brief: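 Rat primary cortical neurons on 48-well MEAs at DIV 13 or 15 were exposed acutely to 0.03-40 uM. Spikes detected at 8x rms noise, 37 C. Mean interburst interval from 40 min recordings expressed as percent change from 40 min pre-treatment baseline.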
# [7] = CCTE_Shafer_MEA_acute_burst_percentage_mean: CCTE's Neural Acute Assay for Percentage of Spikes in a Burst, Shafer Lab (AID 2284017);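 on AC50: curve fitted for loss of signal so potency reflects decreased burst percentage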
# Method in brief: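 Primary rat cortical neurons on 48-well MEA plates, treated on DIV 13 or 15 at 0.03-40 uM. Spikes detected at 8x rms noise at 37C; percent change from 40-min baseline to 40-min post-dose recording, fitted versus DMSO.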
# [8] = CCTE_Shafer_MEA_acute_burst_percentage_std: CCTE's Neural Acute Assay for Standard Deviation of Burst Percentage, Shafer Lab (AID 2284018);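 further: fitted in the negative direction so actives lower burst percentage SD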
# Method in brief: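 Rat primary cortical neurons on 48-well MEAs, DIV 13 or 15, 37 C. 40-min baseline then 40-min recording with compound (0.03-40 uM); well-level SD of per-electrode burst spike percentage, expressed as percent change from baseline.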
# [9] = CCTE_Shafer_MEA_acute_per_network_burst_spike_number_mean: CCTE's Neural Acute Assay for Average Number of Spikes in a Network Burst, Shafer Lab (AID 2284019);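 on AC50: curve fitted for loss of signal so actives reduce spikes per network burst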
# Method in brief: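 Rat primary cortical neurons on 48-well MEA at DIV 13 or 15, 37 C; compounds 0.03-40 uM, at least three wells each. 40-min baseline then 40-min exposure recording; percent change in mean spikes per network burst.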
# [10] = CCTE_Shafer_MEA_acute_per_network_burst_spike_number_std: CCTE's Neural Acute Assay for Standard Deviation of Number of Spikes in a Network Burst, Shafer Lab (AID 2284020);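 further: fitted for decrease in spike-number SD versus DMSO so actives lower it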
# Method in brief: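 Rat primary cortical neurons on 48-well MEA (16 electrodes/well), treated DIV 13 or 15 at 0.03-40 uM, ≥3 wells per compound. 40 min recordings at 37 C before and after dosing; value is percent change in network-burst spike-number SD, negative direction vs DMSO.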
# [11] = CCTE_Shafer_MEA_acute_per_network_burst_electrodes_number_mean: CCTE's Neural Acute Assay for Mean Number of Electrodes in a Network Burst, Shafer Lab (AID 2284021);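 further: curves fitted for decreases only so hits reduce electrodes per burst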
# Method in brief: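 Readout: % change in mean electrodes active per network burst, post- vs pre-treatment, each well. Spikes detected at 8x rms noise after 300-5000 Hz band-pass; rat cortical cultures, DIV 13/15, compounds 0.03-40 uM, DMSO baseline.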
# [12] = CCTE_Shafer_MEA_acute_cross_correlation_area: CCTE's Neural Acute Assay for Area of Cross Correlation, Shafer Lab (AID 2284024);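 further: area under pooled inter-electrode spike cross-correlation near zero lag as percent change from own baseline; curves fitted for loss of cross-correlation area so actives lower synchrony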
# Method in brief: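 Rat cortical cultures, DIV 13/15, MEA; spikes detected at 8x rms noise (300-5000 Hz band-pass). Compound 0.03-40 uM, ≥3 wells each. Readout: % change in pooled inter-electrode cross-correlation area vs own baseline; DMSO negative control.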
# [13] = CCTE_Shafer_MEA_acute_cross_correlation_HWHM: CCTE's Neural Acute Assay for Cross Correlation at Half Width at Half Maximum, Shafer Lab (AID 2284026);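 further: percent change per well from pre-dose baseline in spike cross-correlogram half width; hits are a decrease in cross-correlogram half width relative to DMSO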;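 on outcome: spontaneous network firing of rat primary cortical neurons on multiwell microelectrode arrays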
# Method in brief: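 Read-out: half width at half maximum of action-potential cross-correlogram, percent change versus pre-treatment baseline, fitted in loss direction against DMSO. Rat cortical cultures, DIV 13 or 15, dosed 0.03-40 uM, 40-min recordings at 37 C.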
# [14] = CCTE_Shafer_MEA_acute_synchrony_index: CCTE's Neural Acute Assay for Synchrony, Shafer Lab (AID 2284027);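 further: network synchrony index of spontaneous spiking in primary rat cortical neurons on MEAs; fitted for loss of signal so actives lower synchrony relative to DMSO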
# Method in brief: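 Spontaneous firing of mature rat cortical networks is captured extracellularly on microelectrode arrays at 37 C, with wells needing ≥10 active electrodes. Each compound (0.03-40 uM) is judged by the change in synchrony index from baseline over 40 min.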
# [15] = molecular target: Estrogen receptor (Homo sapiens) (UniProt P03372); test: CCTE_Deisenroth_AIME_384WELL_LUC_Active: CCTE's 384-well Estrogen Receptor Transactivation Assay with AIME metabolic competence (ERTA luciferase; metabolism positive), Deisenroth Lab (AID 2284030; active means hit-call score of the fitted dose curve at least 0.9, where 1 is the maximum)
# Method in brief: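 Readout: bioluminescent luciferase induction in VM7Luc4E2 cells 24 hour after receiving medium from a 2 h rat hepatic S9 (induced, alginate microsphere) metabolism step. Concentrations 0.002 - 200 uM; activity scaled to 17beta-estradiol positive control.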
# [16] = CCTE_Shafer_MEA_dev_firing_rate_mean: CCTE's Neural Network Formation Assay for Mean Firing Rate, Shafer Lab (AID 2284031);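 further: AUC of well mean spike rate recorded on DIV 5 7 9 and 12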;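 on AC50: curve fitted for loss of firing so AC50 reflects decreased mean firing rate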
# Method in brief: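 Developing rat cortical networks on MEA plates undergo 12-day compound exposure. Firing frequency, averaged across active electrodes, is integrated as area under the curve over four recording days, referenced to DMSO.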
# Sequence of Estrogen receptor (Homo sapiens) (P03372 whole entry, looked up): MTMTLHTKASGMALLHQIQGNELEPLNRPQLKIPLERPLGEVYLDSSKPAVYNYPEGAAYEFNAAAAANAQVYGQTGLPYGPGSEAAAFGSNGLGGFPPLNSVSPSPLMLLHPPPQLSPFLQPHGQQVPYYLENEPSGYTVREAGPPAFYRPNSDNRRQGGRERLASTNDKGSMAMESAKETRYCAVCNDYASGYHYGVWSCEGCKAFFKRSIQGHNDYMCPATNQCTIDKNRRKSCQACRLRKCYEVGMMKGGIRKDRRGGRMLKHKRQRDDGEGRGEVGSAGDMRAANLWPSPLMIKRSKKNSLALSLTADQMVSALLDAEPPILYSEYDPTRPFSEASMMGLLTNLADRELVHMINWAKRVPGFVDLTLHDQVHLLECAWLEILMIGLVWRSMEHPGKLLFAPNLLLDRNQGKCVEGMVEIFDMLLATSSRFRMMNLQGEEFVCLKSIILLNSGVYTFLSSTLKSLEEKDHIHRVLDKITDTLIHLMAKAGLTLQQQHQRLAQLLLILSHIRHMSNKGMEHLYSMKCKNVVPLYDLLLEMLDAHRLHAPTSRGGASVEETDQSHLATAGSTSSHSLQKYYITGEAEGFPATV
smiles,measurement,setting,value
CCOC(=O)C(C)OC(=O)c1cc(Oc2ccc(C(F)(F)F)cc2Cl)ccc1[N+](=O)[O-] (stereo not given),outcome,[1],inactive
same,outcome,[2],inactive
same,outcome,[3],inactive
same,outcome,[4],inactive
same,outcome,[5],inactive
same,outcome,[6],inactive
same,outcome,[7],inactive
same,outcome,[8],inactive
same,outcome,[9],inactive
same,outcome,[10],inactive
same,outcome,[11],inactive
same,outcome,[12],inactive
same,outcome,[13],inactive
same,outcome,[14],inactive
same,outcome,[15],inactive
same,outcome,[16],inactive
Cc1ccc(N=CN(C)C=Nc2ccc(C)cc2C)c(C)c1,outcome,[1],inactive
same,outcome,[2],inactive
same,outcome,[3],inactive
same,AC50,[4],4.21 µM (active)
same,AC50,[5],0.308 µM (active)
same,AC50,[6],0.16 µM (active)
same,outcome,[7],inactive
same,outcome,[8],inactive
same,AC50,[9],0.427 µM (active)
same,AC50,[10],4.1 µM (active)
same,outcome,[11],inactive
same,outcome,[12],inactive
same,outcome,[13],inactive
same,outcome,[14],inactive
same,outcome,[15],inactive
Cc1cnc(C2=NC(C)(C(C)C)C(=O)N2)c(C(=O)O)c1 (stereo not given),outcome,[1],inactive
same,outcome,[2],inactive
CCOc1cc(C(C)(C)C)ccc1C1COC(c2c(F)cccc2F)=N1 (stereo not given),outcome,[1],inactive
same,outcome,[2],inactive
same,AC50,[3],3.12 µM (active)
same,outcome,[4],inactive
same,outcome,[5],inactive
same,outcome,[6],inactive
same,AC50,[7],20 µM (active)
same,outcome,[8],inactive
same,outcome,[9],inactive
same,AC50,[10],29 µM (active)
same,AC50,[11],4.3 µM (active)
same,outcome,[12],inactive
same,AC50,[13],20 µM (active)
same,AC50,[14],20 µM (active)
CSC(=O)c1c(C(F)F)nc(C(F)(F)F)c(C(=O)SC)c1CC(C)C,outcome,[1],inactive
same,outcome,[2],inactive
CC(C)N1C(=O)c2ccccc2NS1(=O)=O,outcome,[1],inactive
same,outcome,[2],inactive
same,outcome,[3],inactive
same,outcome,[4],inactive
same,outcome,[5],inactive
same,outcome,[6],inactive
same,outcome,[7],inactive
same,outcome,[8],inactive
same,outcome,[9],inactive
same,outcome,[10],inactive
same,outcome,[11],inactive
same,outcome,[12],inactive
same,outcome,[13],inactive
same,outcome,[14],inactive
same,outcome,[15],inactive
C=C(C)CN(CC)c1c([N+](=O)[O-])cc(C(F)(F)F)cc1[N+](=O)[O-],outcome,[1],inactive
same,outcome,[2],inactive
same,outcome,[3],inactive
same,outcome,[4],inactive
same,outcome,[5],inactive
same,outcome,[6],inactive
same,outcome,[7],inactive
same,outcome,[8],inactive
same,outcome,[9],inactive
same,outcome,[10],inactive
same,outcome,[11],inactive
same,outcome,[12],inactive
same,outcome,[13],inactive
same,outcome,[14],inactive
same,outcome,[15],inactive
same,AC50,[16],12.8 µM (active)
